# Experimental data: PubChem BioAssay (NCI)
# The panel holds about 83,000 compounds, 20% with a hit somewhere; the sample as a whole holds those more often.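 96-well plates, one dose, 48 hours. Percent growth reported; active if below 10.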 The source made the active and inactive calls.
# Test system: SNB-75 CNS
# Test: NCI-60 one-dose screen, 48 h (100 = growth as untreated, 0 = no growth, -100 = all killed)
# Conditions: 10 µM unless noted
row,Structure (SMILES),growth
1,Cc1nn(-c2ccccc2)c(Oc2ccc(Cl)cc2)c1/C=N\N=c1/sc2ccccc2n1C,74.4% (inactive)
2,CC(C)Sc1nc(NNC(N)=S)c(C#N)c(-c2ccc(F)cc2)n1,62.6% (inactive)
3,NC(=O)c1ccc[n+](Cc2ccc(Cl)cc2Cl)c1,102% (inactive)
4,CCCCCCCC/C=C\CCCCCCCCOc1ccccc1CC(=O)NCC[N+](C)(C)C,45.9% (inactive)
5,O=C1Nc2ccccc2/C1=C/c1cn(C(=O)c2ccc(Cl)cc2)c2ccccc12,87.7% (inactive)
6,O=C1/C(=C\c2cccnc2)SC(=S)N1CCc1ccc(O)cc1,-4.79% (active)
7,COc1ccc(C2C(c3nn[nH]n3)=C(N)Oc3c2ccc2ccccc32)cc1 (stereo unspecified),39.9% (inactive)
8,COc1ccc(NC(=O)CSc2nnc(-c3cc(-c4ccc(S(N)(=O)=O)cc4)nc4ccccc34)n2-c2ccccc2)cc1,55.7% (inactive)
9,COc1ccc(-c2csc(C3=C(O)CN(C(C)C)C3=N)n2)cc1OC,112% (inactive)
10,Cn1cc(-c2csc(-c3ccccc3)n2)c2cccnc21,-15.9% [100 µM] (active)
11,CCN1CCN(c2cc(C)nc(NCc3cc(Nc4ccnc5cc(Cl)ccc45)ccc3F)n2)CC1,79% (inactive)
12,C#CCOc1nc(C)cc(C)c1C#N,79.6% (inactive)
13,Cc1cc(O)c(C2=NN(c3ccc(S(N)(=O)=O)cc3)C(c3ccccc3Cl)C2)cc1Cl (stereo unspecified),41.7% (inactive)
14,N#Cc1c(-c2cccc(Cl)c2)cc(-c2cccc(Cl)c2)[nH]c1=O,43% (inactive)
15,N=c1sc(Cc2ccc(Cl)cc2)cn1CC(=O)c1ccc(F)cc1,90.3% (inactive)
16,COc1cc(CCC[P+](c2ccccc2)(c2ccccc2)c2ccccc2)cc2c1OCO2,12.7% (inactive)
17,CCCCc1ccc(Nc2ccc(Nc3ccc(CCCC)cc3S(=O)(=O)O)c3c2C(=O)c2ccccc2C3=O)c(S(=O)(=O)O)c1,89.9% (inactive)
18,COc1ccc2occ(C3=C(c4c[nH]c5ccccc45)C(=O)N(O)C3=O)c2c1,99.7% (inactive)
19,CC1(C)OC2C(CO[Si](C)(C)C(C)(C)C)OC(n3c(I)c(C#C[Si](C)(C)C)c(=O)[nH]c3=O)C2O1 (stereo unspecified),-71.4% (active)

row,Structure (SMILES),growth
1,Cc1ccc(S(=O)(=O)NCC[C@@H]2C[C@H]2c2cc3ccccc3s2)cc1,82.7% (inactive)
2,NC[C@H](O)c1ccc(O)c(O)c1,120% (inactive)
3,C=C(C)[C@@H]1CC[C@]2(C(=O)NC3CCCCC3)CC[C@]3(C)[C@H](CC[C@@H]4[C@@]5(C)CCC(=O)C(C)(C)[C@@H]5CC[C@]43C)[C@@H]12,85.6% (inactive)
4,N=C1CCC(=N)c2c1c(O)c1ccccc1c2O,87.2% (inactive)
5,COC(=O)[C@]12CC[C@@H](C)[C@H](C)[C@@H]1C1=CC[C@@H]3[C@@]4(C)C(C=O)=C[C@@](C)(COC(C)=O)[C@@H]4C(=O)C[C@@]3(C)[C@]1(C)CC2,33.5% (inactive)
6,COc1cc(/C=N/Nc2ncc(-c3cc4cc5c(cc4o3)OCO5)s2)cc(OC)c1OC,72.4% (inactive)
7,OC(c1cccc(-n2ccc(C(F)(F)F)n2)c1)c1cnccc1NC1CCCCCC1 (stereo unspecified),64.4% (inactive)
8,COc1ccc(-c2[nH]c(=S)n(C(CC3(C)NCC(=O)N3n3c(-c4ccccc4)cc(C)nc3=S)c3ccc(OC)cc3)c(=O)c2Br)cc1 (stereo unspecified),3.88% (active)
9,Cc1ccc(Cl)c(NS(=O)(=O)c2ccc(-c3cnc(C4CC4)o3)cc2)c1,-10.1% (active)
10,O=C(NC(Cc1nnc2n(Cc3ccccc3)c(=O)c3c4c(sc3n12)CCCC4)c1ccc(Cl)cc1)c1ccccc1 (stereo unspecified),73.7% (inactive)
11,Cc1c(O)cc(-c2cnc(N/N=C\c3ccc(Cl)cc3)s2)c(O)c1C,94.2% (inactive)
12,CCN(CC)CCn1nc2c3c(cccc3c1=O)-c1ccccc1-2,50.9% (inactive)
13,Fc1c[c-]c(-c2ccccn2)c(F)c1.[CH3-].[Pt+2].c1ccc(P(C[PH+](c2ccccc2)c2ccccc2)c2ccccc2)cc1,-14.1% (active)
14,CCN1C(=O)N(CC)C2Nn3c(s/c(=C\c4cccc([N+](=O)[O-])c4)c3=O)=NC21 (stereo unspecified),20% (inactive)
15,N#C/C(=C/C=C/c1cccc(Cl)c1)S(=O)c1ccccc1 (stereo unspecified),-28% (active)
16,Oc1c(CN2CCCC2)cc(COCc2ccc(Br)cc2)c2cccnc12,24.5% (inactive)
17,O=C(CCCCCCN1CC(=O)N2[C@@H](c3ccccc3Cl)c3[nH]c4ccccc4c3C[C@H]2C1=O)NO,-1.06% (active)
18,COc1ccc(C2CC(c3cccc(OC)c3)=NN2C(=O)c2cc(OC)c(OC)c(OC)c2)cc1 (stereo unspecified),22.3% (inactive)
19,CCc1c2c(nc3ccc(OC(=O)OCc4ccc(B5OC(C)(C)C(C)(C)O5)cc4)cc13)-c1cc3c(c(=O)n1C2)COC(=O)[C@]3(O)CC,-21.5% (active)

# Test system: SNB-19 CNS
# Test: as above
# Conditions: 10 µM unless noted
row,Structure (SMILES),growth
1,Cc1nn(-c2ccccc2)c(Oc2ccc(Cl)cc2)c1/C=N\N=c1/sc2ccccc2n1C,99.1% (inactive)
2,CC(C)Sc1nc(NNC(N)=S)c(C#N)c(-c2ccc(F)cc2)n1,97% (inactive)
3,NC(=O)c1ccc[n+](Cc2ccc(Cl)cc2Cl)c1,101% (inactive)
4,CCCCCCCC/C=C\CCCCCCCCOc1ccccc1CC(=O)NCC[N+](C)(C)C,25.3% (inactive)
5,O=C1Nc2ccccc2/C1=C/c1cn(C(=O)c2ccc(Cl)cc2)c2ccccc12,99.1% (inactive)
6,O=C1/C(=C\c2cccnc2)SC(=S)N1CCc1ccc(O)cc1,82.5% (inactive)
7,COc1ccc(C2C(c3nn[nH]n3)=C(N)Oc3c2ccc2ccccc32)cc1 (stereo unspecified),67.3% (inactive)
8,COc1ccc(NC(=O)CSc2nnc(-c3cc(-c4ccc(S(N)(=O)=O)cc4)nc4ccccc34)n2-c2ccccc2)cc1,82.5% (inactive)
9,COc1ccc(-c2csc(C3=C(O)CN(C(C)C)C3=N)n2)cc1OC,104% (inactive)
10,Cn1cc(-c2csc(-c3ccccc3)n2)c2cccnc21,-50.2% [100 µM] (active)
11,CCN1CCN(c2cc(C)nc(NCc3cc(Nc4ccnc5cc(Cl)ccc45)ccc3F)n2)CC1,68.3% (inactive)
12,C#CCOc1nc(C)cc(C)c1C#N,96.2% (inactive)
13,Cc1cc(O)c(C2=NN(c3ccc(S(N)(=O)=O)cc3)C(c3ccccc3Cl)C2)cc1Cl (stereo unspecified),58.1% (inactive)
14,N#Cc1c(-c2cccc(Cl)c2)cc(-c2cccc(Cl)c2)[nH]c1=O,71.6% (inactive)
15,N=c1sc(Cc2ccc(Cl)cc2)cn1CC(=O)c1ccc(F)cc1,88% (inactive)
16,COc1cc(CCC[P+](c2ccccc2)(c2ccccc2)c2ccccc2)cc2c1OCO2,14.9% (inactive)
17,CCCCc1ccc(Nc2ccc(Nc3ccc(CCCC)cc3S(=O)(=O)O)c3c2C(=O)c2ccccc2C3=O)c(S(=O)(=O)O)c1,104% (inactive)
18,COc1ccc2occ(C3=C(c4c[nH]c5ccccc45)C(=O)N(O)C3=O)c2c1,91.8% (inactive)
19,CC1(C)OC2C(CO[Si](C)(C)C(C)(C)C)OC(n3c(I)c(C#C[Si](C)(C)C)c(=O)[nH]c3=O)C2O1 (stereo unspecified),105% (inactive)

row,Structure (SMILES),growth
1,Cc1ccc(S(=O)(=O)NCC[C@@H]2C[C@H]2c2cc3ccccc3s2)cc1,95.6% (inactive)
2,NC[C@H](O)c1ccc(O)c(O)c1,112% (inactive)
3,C=C(C)[C@@H]1CC[C@]2(C(=O)NC3CCCCC3)CC[C@]3(C)[C@H](CC[C@@H]4[C@@]5(C)CCC(=O)C(C)(C)[C@@H]5CC[C@]43C)[C@@H]12,84.2% (inactive)
4,N=C1CCC(=N)c2c1c(O)c1ccccc1c2O,103% (inactive)
5,COC(=O)[C@]12CC[C@@H](C)[C@H](C)[C@@H]1C1=CC[C@@H]3[C@@]4(C)C(C=O)=C[C@@](C)(COC(C)=O)[C@@H]4C(=O)C[C@@]3(C)[C@]1(C)CC2,37.4% (inactive)
6,COc1cc(/C=N/Nc2ncc(-c3cc4cc5c(cc4o3)OCO5)s2)cc(OC)c1OC,76.1% (inactive)
7,OC(c1cccc(-n2ccc(C(F)(F)F)n2)c1)c1cnccc1NC1CCCCCC1 (stereo unspecified),71.1% (inactive)
8,COc1ccc(-c2[nH]c(=S)n(C(CC3(C)NCC(=O)N3n3c(-c4ccccc4)cc(C)nc3=S)c3ccc(OC)cc3)c(=O)c2Br)cc1 (stereo unspecified),55.6% (inactive)
9,Cc1ccc(Cl)c(NS(=O)(=O)c2ccc(-c3cnc(C4CC4)o3)cc2)c1,18.9% (inactive)
10,O=C(NC(Cc1nnc2n(Cc3ccccc3)c(=O)c3c4c(sc3n12)CCCC4)c1ccc(Cl)cc1)c1ccccc1 (stereo unspecified),88.5% (inactive)
11,Cc1c(O)cc(-c2cnc(N/N=C\c3ccc(Cl)cc3)s2)c(O)c1C,97% (inactive)
12,CCN(CC)CCn1nc2c3c(cccc3c1=O)-c1ccccc1-2,26% (inactive)
13,Fc1c[c-]c(-c2ccccn2)c(F)c1.[CH3-].[Pt+2].c1ccc(P(C[PH+](c2ccccc2)c2ccccc2)c2ccccc2)cc1,-54.8% (active)
14,CCN1C(=O)N(CC)C2Nn3c(s/c(=C\c4cccc([N+](=O)[O-])c4)c3=O)=NC21 (stereo unspecified),53.3% (inactive)
15,N#C/C(=C/C=C/c1cccc(Cl)c1)S(=O)c1ccccc1 (stereo unspecified),-53% (active)
16,Oc1c(CN2CCCC2)cc(COCc2ccc(Br)cc2)c2cccnc12,23.2% (inactive)
17,O=C(CCCCCCN1CC(=O)N2[C@@H](c3ccccc3Cl)c3[nH]c4ccccc4c3C[C@H]2C1=O)NO,71.8% (inactive)
18,COc1ccc(C2CC(c3cccc(OC)c3)=NN2C(=O)c2cc(OC)c(OC)c(OC)c2)cc1 (stereo unspecified),28.5% (inactive)
19,CCc1c2c(nc3ccc(OC(=O)OCc4ccc(B5OC(C)(C)C(C)(C)O5)cc4)cc13)-c1cc3c(c(=O)n1C2)COC(=O)[C@]3(O)CC,1.62% (active)
